From PubChem BioAssay (NCI)
About 83,000 compounds went through this panel and 20% of them were active in at least one assay; those are over-represented in the sample as a whole.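 Plates (96-well) were seeded with cells, treated with compound at one concentration, and incubated for 48 hours before percent growth was determined.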 Calls of active or inactive are those of the source. Rule for the calls: active = growth percent below 10; inactive = the rest.

tested on: SK-MEL-2 melanoma; experiment: NCI-60 one-dose screen, 48 h (100 = growth as untreated, 0 = no growth, -100 = all killed); conditions: 10 µM unless noted

Row | Structure (SMILES) | growth
1 | CC(C)(C)c1cc(-c2nc3ccc(N4CCN(CCO)CC4)cc3[nH]2)cc(C(C)(C)C)c1O | 81.8% (inactive)
2 | Clc1ccc(/C=C/c2nc(N3CCOCC3)c3nc(Cl)c(Cl)cc3n2)cc1 | 110% (inactive)
3 | CCOC(=O)/C=C\C(=O)NC(N)=O | 101% (inactive)
4 | CCC#CC[C@H]1C/C=C2/C(=O)C=C[C@@H]2C/C=C\CCCC(=O)O1 | 8.9% (active)
5 | O=C(Cc1c(F)cccc1Cl)Nc1ccc(S(=O)(=O)Nc2ncccn2)cc1 | 73.1% (inactive)
6 | C=CCc1cc(Cl)cc2c(OC(C)=O)c(C(C)=O)c(-c3ccccc3)nc12 | 112% (inactive)
7 | Cc1c(C(=O)NCc2ccccc2)[n+](=O)c2cc(F)ccc2n1[O-] | 40.8% (inactive)
8 | C=CCOc1cccc(/C=C/C(=O)c2sc(Nc3cccnc3)nc2C)c1 | 84.4% (inactive)
9 | COc1ccc(C(=O)c2cc(OC)c(OC)c(OC)c2)cc1/C=C/C(=O)c1ccc2c(c1)OCO2 | 22.2% (inactive)
10 | CCN(CC)S(=O)(=O)c1ccc2[nH]c(=O)cc(C(=O)Nc3ccc(OC)cc3OC)c2c1 | 88.8% (inactive)
11 | O=C(Nc1cc(C(F)(F)F)cc(C(F)(F)F)c1)Nc1ccc(OCc2nnc(-c3ccc(Cl)cc3)o2)c(F)c1 | -37.9% (active)
12 | O=C1CCCCN1CCCCC#Cc1ccccc1C#Cc1ccccn1 | 64.5% (inactive)
13 | COc1ccc2c(c1)C=CC(C#N)N2C(=O)c1ccccc1 (stereo not given) | 67.4% (inactive)
14 | CC1(C)OC2COC3(C(=O)O)OC(C)(C)OC3C2O1 (stereo not given) | 93.1% (inactive)
15 | COc1cc(C2C=C(C)N=C3SC(C)=NN32)cc(OC)c1OC (stereo not given) | 107% (inactive)
